Source: the supplement of paper PMC10849652
Targets with a hit are over-represented here; the source holds about 8,800 in all. About 0.5% of all pairs of compound and target were hits.

Experiments:
Assay in all cases: log2 fold change, soluble protein after heating vs DMSO (PISA); higher = thermal stabilisation; K562 lysate, 10 uM; active = over 0.2 and 3.5 SD of the protein, either way, in both replicates (recomputed)
vemurafenib = compound: CCCS(=O)(=O)Nc1ccc(F)c(C(=O)c2c[nH]c3ncc(-c4ccc(Cl)cc4)cc23)c1F [vemurafenib]
Procedure, shortened: (§1)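 Log-two fold change in thermal stability relative to solvent controls is reported from duplicates. For each sample, crude K562 extract from dounce-homogenised pellets in PBS pH 7.4 with 1 mM MgCl2, at 1 mg/mL protein, was treated with 10 μM compound for 30 min. Aliquots heated for 3 min across 48°C-58°C were pooled, brought to 0.5% NP-40 at 4°C and cleared at 21,000xg for 90 min. The supernatant was quantified by TMTpro 16plex LC-MS/MS with channel sums equalised.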

[1] = compound: CCCS(=O)(=O)Nc1ccc(F)c(C(=O)c2c[nH]c3ncc(Cl)cc23)c1F
Procedure, shortened: as §1

barasertib = compound: CCN(CCCOc1ccc2c(Nc3cc(CC(=O)Nc4cccc(F)c4)[nH]n3)ncnc2c1)CCOP(=O)(O)O [barasertib]
Procedure, shortened: as §1

[2] = compound: CC[C@@H]1C(=O)N(C)c2cnc(Nc3ccc(C(=O)NC4CCN(C)CC4)cc3OC)nc2N1C1CCCC1
Procedure, shortened: as §1

volasertib = compound: CC[C@@H]1C(=O)N(C)c2cnc(Nc3ccc(C(=O)N[C@H]4CC[C@H](N5CCN(CC6CC6)CC5)CC4)cc3OC)nc2N1C(C)C [volasertib]
Procedure, shortened: as §1

[3] = compound: CCn1c(C(=O)N(C2CC2)C2CC2)cc2c3c(ncn3C)c(Nc3cc(C)n(C)n3)nc21
Procedure, shortened: as §1

[4] = compound: CCn1cc(-c2ccnc3[nH]c(-c4cccc(CN(C)C)c4)cc23)c(-c2ccc(NC(=O)N(C)C)cc2)n1
Procedure, shortened: as §1

[5] = compound: CN1CCC(CNc2ccc3ncc(-c4cccc(OC(F)(F)F)c4)n3n2)CC1
Procedure, shortened: as §1

saracatinib = compound: CN1CCN(CCOc2cc(OC3CCOCC3)c3c(Nc4c(Cl)ccc5c4OCO5)ncnc3c2)CC1 [saracatinib]
Procedure, shortened: as §1

sotrastaurin = compound: CN1CCN(c2nc(C3=C(c4c[nH]c5ccccc45)C(=O)NC3=O)c3ccccc3n2)CC1 [sotrastaurin]
Procedure, shortened: as §1

alvocidib = compound: CN1CC[C@H](c2c(O)cc(O)c3c(=O)cc(-c4ccccc4Cl)oc23)[C@H](O)C1 [alvocidib]
Procedure, shortened: as §1

Tubastatin A = compound: CN1CCc2c(c3ccccc3n2Cc2ccc(C(=O)NO)cc2)C1 [Tubastatin A]
Procedure, shortened: as §1

[6] = compound: CNC(=O)C1=CC=CC=C1NC2=NC(=NC=C2Cl)NC3=C(C=C(C=C3)N4CCOCC4)OC
Procedure, shortened: as §1

defactinib = compound: CNC(=O)c1ccc(Nc2ncc(C(F)(F)F)c(NCc3nccnc3N(C)S(C)(=O)=O)n2)cc1 [defactinib]
Procedure, shortened: as §1

[7] = compound: CNc1nc(-c2ccc3c(N)n[nH]c3c2)cc(N2C[C@@H](C(=O)NC3CCCCC3)CC[C@H]2C)n1
Procedure, shortened: as §1

encorafenib = compound: COC(=O)N[C@@H](C)CNc1nccc(-c2cn(C(C)C)nc2-c2cc(Cl)cc(NS(C)(=O)=O)c2F)n1 [encorafenib]
Procedure, shortened: as §1

[8] = compound: COC(=O)[C@H](CCSC)NC(=O)C1=C(C=C(C=C1)NC[C@H](CS)N)C2=CC=CC=C2
Procedure, shortened: as §1

alisertib = compound: COc1cc(Nc2ncc3c(n2)-c2ccc(Cl)cc2C(c2c(F)cccc2OC)=NC3)ccc1C(=O)O [alisertib]
Procedure, shortened: as §1

[9] = compound: COc1cc2nc(-c3cc(F)ccc3O)nc(N[C@@H]3CNC[C@H]3C(C)(C)O)c2cc1OC
Procedure, shortened: as §1

gefitinib = compound: COc1cc2ncnc(Nc3ccc(F)c(Cl)c3)c2cc1OCCCN1CCOCC1 [gefitinib]
Procedure, shortened: as §1

Measured: log2 fold change

TROAP (UniProt Q12815)
UniProt Q12815, sequence (Q12815 whole entry, looked up): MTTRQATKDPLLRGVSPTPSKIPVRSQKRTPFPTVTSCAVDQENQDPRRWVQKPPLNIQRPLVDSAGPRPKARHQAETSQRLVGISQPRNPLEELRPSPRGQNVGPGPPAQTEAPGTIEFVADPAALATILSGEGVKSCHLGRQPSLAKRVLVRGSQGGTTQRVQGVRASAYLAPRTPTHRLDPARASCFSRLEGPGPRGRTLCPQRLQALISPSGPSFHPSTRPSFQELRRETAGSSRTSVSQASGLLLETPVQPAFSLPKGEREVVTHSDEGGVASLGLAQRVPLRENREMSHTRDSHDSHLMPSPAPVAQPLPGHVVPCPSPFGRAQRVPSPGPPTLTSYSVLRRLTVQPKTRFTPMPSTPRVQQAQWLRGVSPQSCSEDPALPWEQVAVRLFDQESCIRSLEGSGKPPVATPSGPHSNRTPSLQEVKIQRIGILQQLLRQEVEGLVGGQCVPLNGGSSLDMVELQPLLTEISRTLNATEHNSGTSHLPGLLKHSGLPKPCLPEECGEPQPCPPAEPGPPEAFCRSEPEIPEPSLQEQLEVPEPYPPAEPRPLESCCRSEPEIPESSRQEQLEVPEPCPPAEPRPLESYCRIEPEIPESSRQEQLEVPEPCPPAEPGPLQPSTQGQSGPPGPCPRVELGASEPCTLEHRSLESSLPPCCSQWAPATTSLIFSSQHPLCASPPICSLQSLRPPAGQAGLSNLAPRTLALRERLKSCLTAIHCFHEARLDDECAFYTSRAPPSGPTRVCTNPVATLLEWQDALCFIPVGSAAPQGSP
inactive: vemurafenib 0.113 | [1] 0.146 | barasertib 0.053 | [2] 0.063 | volasertib 0.31 | [3] 0.043 | [4] -0.03 | [5] 0.042 | saracatinib 0.014 | sotrastaurin 0.002 | alvocidib -0.042 | Tubastatin A -0.043 | [6] 0.022 | defactinib 0.021 | [7] 0.076 | encorafenib -0.193 | [8] 0.217 | alisertib -0.09 | [9] -0.171 | gefitinib -0.015

TUBB2A (UniProt Q13885)
UniProt Q13885, sequence (Q13885 whole entry, looked up): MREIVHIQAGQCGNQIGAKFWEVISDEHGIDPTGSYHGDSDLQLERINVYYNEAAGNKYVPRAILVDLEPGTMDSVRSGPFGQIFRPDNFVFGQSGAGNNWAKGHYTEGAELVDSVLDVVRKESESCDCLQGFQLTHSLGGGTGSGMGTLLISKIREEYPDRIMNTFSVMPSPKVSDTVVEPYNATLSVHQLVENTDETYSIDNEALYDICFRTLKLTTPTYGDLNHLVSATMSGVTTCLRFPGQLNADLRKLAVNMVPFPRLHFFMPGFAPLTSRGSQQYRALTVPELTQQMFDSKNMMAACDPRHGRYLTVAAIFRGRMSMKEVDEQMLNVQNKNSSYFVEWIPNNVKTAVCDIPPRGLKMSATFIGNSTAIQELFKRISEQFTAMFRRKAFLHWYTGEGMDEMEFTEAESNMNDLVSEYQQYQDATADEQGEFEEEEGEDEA
inactive: vemurafenib -0.001 | [1] 0.016 | barasertib -0.013 | [2] -0.007 | volasertib -0.049 | [3] 0.003 | [4] -0.032 | [5] 0.002 | saracatinib 0.011 | sotrastaurin 0.017 | alvocidib -0.007 | Tubastatin A -0.062 | [6] -0.021 | defactinib 0.006 | [7] -0.008 | encorafenib 0.01 | [8] 0.071 | alisertib -0.005 | [9] -0.001 | gefitinib -0.006

TTI2 (UniProt Q6NXR4)
UniProt Q6NXR4, sequence (Q6NXR4 whole entry, looked up): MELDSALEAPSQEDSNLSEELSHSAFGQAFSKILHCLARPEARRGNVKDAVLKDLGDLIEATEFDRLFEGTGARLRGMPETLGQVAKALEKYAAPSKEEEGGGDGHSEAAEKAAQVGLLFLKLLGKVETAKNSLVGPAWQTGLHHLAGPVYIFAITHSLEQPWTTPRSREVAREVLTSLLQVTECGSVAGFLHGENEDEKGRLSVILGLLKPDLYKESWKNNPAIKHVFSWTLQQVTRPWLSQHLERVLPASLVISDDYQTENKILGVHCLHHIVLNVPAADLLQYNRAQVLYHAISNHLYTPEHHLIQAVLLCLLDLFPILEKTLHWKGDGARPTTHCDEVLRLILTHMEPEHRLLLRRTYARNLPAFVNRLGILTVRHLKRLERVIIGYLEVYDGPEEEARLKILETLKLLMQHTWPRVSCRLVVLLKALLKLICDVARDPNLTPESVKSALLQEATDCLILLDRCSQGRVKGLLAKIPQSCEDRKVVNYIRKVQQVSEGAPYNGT
inactive: vemurafenib -0.009 | [1] 0 | barasertib 0.005 | [2] -0.022 | volasertib -0.048 | [3] -0.004 | [4] 0 | [5] 0.035 | saracatinib 0.037 | sotrastaurin 0.031 | alvocidib -0.006 | Tubastatin A -0.081 | [6] 0.03 | defactinib 0.069 | [7] 0.006 | encorafenib 0.072 | [8] 0.015 | alisertib 0.004 | [9] 0.024 | gefitinib -0.034

TUBA3C (UniProt P0DPH7)
UniProt P0DPH7, sequence (P0DPH7 whole entry, looked up): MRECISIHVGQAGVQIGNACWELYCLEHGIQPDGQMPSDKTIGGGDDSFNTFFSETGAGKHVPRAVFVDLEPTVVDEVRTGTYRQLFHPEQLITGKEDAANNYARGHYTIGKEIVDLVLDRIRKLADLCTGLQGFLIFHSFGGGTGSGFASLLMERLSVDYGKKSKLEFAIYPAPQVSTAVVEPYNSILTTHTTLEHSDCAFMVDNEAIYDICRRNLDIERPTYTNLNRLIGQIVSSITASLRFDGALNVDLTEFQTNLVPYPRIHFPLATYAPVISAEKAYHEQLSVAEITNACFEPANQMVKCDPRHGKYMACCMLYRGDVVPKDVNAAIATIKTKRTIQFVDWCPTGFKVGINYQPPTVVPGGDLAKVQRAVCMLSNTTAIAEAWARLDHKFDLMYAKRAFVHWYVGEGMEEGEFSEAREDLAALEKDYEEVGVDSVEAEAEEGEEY
inactive: vemurafenib 0.037 | [1] 0.021 | barasertib -0.011 | [2] -0.041 | volasertib -0.026 | [3] 0.012 | [4] -0.062 | [5] -0.013 | saracatinib 0.013 | sotrastaurin 0.048 | alvocidib -0.012 | Tubastatin A -0.15 | [6] 0.01 | defactinib -0.013 | [7] -0.018 | encorafenib -0.037 | [8] 0.042 | alisertib -0.023 | [9] -0.035 | gefitinib -0.005

TPM1 (UniProt H7BYY1)
active: [5] -0.205
inactive: vemurafenib -0.001 | [1] -0.024 | barasertib -0.031 | [2] 0.052 | volasertib 0.043 | [3] -0.003 | [4] 0.092 | saracatinib 0.009 | sotrastaurin 0.015 | alvocidib 0.027 | Tubastatin A 0.092 | [6] 0.007 | defactinib 0 | [7] 0.022 | encorafenib 0.056 | [8] -0.023 | alisertib -0.048 | [9] -0.04 | gefitinib 0.076

TRAF2 isoform 2 (UniProt Q12933)
UniProt Q12933, sequence (Q12933 whole entry, looked up): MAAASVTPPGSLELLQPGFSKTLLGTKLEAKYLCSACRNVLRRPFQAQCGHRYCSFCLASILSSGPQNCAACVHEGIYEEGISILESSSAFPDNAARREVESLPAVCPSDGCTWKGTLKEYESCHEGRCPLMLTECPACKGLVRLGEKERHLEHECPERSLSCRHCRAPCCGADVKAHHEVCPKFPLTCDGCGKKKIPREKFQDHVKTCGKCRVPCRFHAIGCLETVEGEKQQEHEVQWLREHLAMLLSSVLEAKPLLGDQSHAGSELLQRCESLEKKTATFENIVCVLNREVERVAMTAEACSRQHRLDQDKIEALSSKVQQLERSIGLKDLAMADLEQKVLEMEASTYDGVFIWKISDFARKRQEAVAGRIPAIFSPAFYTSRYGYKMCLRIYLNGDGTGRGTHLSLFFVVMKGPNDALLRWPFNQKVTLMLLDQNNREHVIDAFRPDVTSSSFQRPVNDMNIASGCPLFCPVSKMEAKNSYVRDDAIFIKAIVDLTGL
inactive: vemurafenib -0.004 | [1] 0.012 | barasertib 0 | [2] 0.072 | volasertib -0.006 | [3] 0.013 | [4] -0.034 | [5] -0.032 | saracatinib -0.011 | sotrastaurin -0.029 | alvocidib -0.006 | Tubastatin A -0.006 | [6] 0.025 | defactinib -0.013 | [7] 0.01 | encorafenib 0.004 | [8] -0.198 | alisertib 0.003 | [9] -0.007 | gefitinib -0.04

TBC1D8B (UniProt Q0IIM8)
UniProt Q0IIM8, sequence (Q0IIM8 whole entry, looked up): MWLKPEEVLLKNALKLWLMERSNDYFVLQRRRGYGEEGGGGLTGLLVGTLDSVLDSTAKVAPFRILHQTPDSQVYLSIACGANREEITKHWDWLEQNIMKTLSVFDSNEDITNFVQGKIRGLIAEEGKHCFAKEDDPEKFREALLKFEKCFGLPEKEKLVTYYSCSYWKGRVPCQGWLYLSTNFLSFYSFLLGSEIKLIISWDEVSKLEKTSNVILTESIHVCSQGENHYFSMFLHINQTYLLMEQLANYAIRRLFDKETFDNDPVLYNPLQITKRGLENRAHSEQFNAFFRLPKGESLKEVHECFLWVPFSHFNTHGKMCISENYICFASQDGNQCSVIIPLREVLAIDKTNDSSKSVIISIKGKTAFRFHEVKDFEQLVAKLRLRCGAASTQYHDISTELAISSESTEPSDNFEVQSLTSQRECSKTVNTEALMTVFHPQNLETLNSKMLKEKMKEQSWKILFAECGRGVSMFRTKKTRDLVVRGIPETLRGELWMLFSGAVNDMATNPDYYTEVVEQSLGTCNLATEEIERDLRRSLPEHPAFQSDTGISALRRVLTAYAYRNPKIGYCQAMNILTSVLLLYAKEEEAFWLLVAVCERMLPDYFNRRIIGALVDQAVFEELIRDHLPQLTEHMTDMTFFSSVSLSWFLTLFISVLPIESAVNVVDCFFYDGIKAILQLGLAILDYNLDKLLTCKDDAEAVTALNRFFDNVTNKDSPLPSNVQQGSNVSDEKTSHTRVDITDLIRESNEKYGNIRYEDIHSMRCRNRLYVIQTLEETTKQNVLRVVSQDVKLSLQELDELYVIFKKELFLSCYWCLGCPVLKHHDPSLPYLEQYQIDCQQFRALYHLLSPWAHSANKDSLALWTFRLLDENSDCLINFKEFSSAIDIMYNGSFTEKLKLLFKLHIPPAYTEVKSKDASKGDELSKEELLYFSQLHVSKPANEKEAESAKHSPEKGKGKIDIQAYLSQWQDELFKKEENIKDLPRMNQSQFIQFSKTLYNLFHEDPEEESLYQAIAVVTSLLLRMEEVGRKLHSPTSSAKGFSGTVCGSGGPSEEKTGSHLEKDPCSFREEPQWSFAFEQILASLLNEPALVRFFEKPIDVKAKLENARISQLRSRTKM
active: [4] -0.308
inactive: vemurafenib -0.007 | [1] -0.025 | barasertib 0.108 | [2] 0.096 | volasertib 0.072 | [3] -0.024 | [5] 0.192 | saracatinib -0.047 | sotrastaurin -0.042 | alvocidib -0.134 | Tubastatin A 0.051 | [6] -0.017 | defactinib -0.057 | [7] 0.078 | encorafenib -0.032 | [8] 0.033 | alisertib 0.11 | [9] 0.026 | gefitinib 0.008

TUBB (UniProt P07437)
UniProt P07437, sequence (P07437 whole entry, looked up): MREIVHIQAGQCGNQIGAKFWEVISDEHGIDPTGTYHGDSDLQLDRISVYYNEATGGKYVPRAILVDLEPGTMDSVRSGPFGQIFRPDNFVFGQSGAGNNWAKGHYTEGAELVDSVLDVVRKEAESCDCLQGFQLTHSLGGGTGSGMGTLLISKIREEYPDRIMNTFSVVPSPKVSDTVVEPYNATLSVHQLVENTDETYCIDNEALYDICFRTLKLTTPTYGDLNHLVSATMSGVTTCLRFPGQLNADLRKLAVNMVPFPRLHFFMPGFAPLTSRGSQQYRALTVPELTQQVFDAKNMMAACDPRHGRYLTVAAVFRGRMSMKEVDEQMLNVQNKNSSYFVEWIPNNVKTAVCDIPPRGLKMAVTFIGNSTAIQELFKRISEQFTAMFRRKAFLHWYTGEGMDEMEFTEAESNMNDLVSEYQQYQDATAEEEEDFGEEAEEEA
inactive: vemurafenib 0.018 | [1] 0.003 | barasertib -0.051 | [2] -0.02 | volasertib -0.063 | [3] -0.017 | [4] -0.041 | [5] 0.004 | saracatinib 0.029 | sotrastaurin 0.017 | alvocidib 0.01 | Tubastatin A -0.035 | [6] -0.001 | defactinib 0.007 | [7] 0.007 | encorafenib -0.013 | [8] 0.081 | alisertib 0.014 | [9] -0.012 | gefitinib -0.031
